SMILES strings stand for the structures. About 83,000 compounds went through this panel and 20% of them were active in at least one assay; those are over-represented in the sample as a whole.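 The test compound was applied at a single concentration to cells in 96-well plates for 48 hours, and percent growth was recorded.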 Values without a mark were called inactive. Active and inactive are the calls of the source. How the source made its calls: active means growth percent below 10; inactive means the rest.

The values that follow come from PubChem BioAssay (NCI).

Holding throughout (experiment): NCI-60 one-dose screen, 48 h (100 = growth as untreated, 0 = no growth, -100 = all killed)
The subject of one test is NCI-H23 lung. The conditions noted are these: 10 µM unless noted.
Another test relates to NCI-H226 lung. The conditions noted are these: 10 µM unless noted.
For another test, the system named is NCI-H322M lung. To be noted: 10 µM unless noted.
For a further test, the system named is HOP-62 NSCLC. To be noted: 10 µM unless noted.
For another test, the system named is NCI-H460 lung. The conditions noted are these: 10 µM unless noted.
Another test concerns HOP-92 NSCLC. To be noted: 10 µM unless noted.
Another test relates to NCI-H522 lung. The conditions noted are these: 10 µM.
In another test the test system is 786-0 renal. The conditions noted are these: 10 µM unless noted.
A further test relates to COLO 205 colon. To be noted: 10 µM unless noted.
A further test has as its system K-562 leukemia. To be noted: 10 µM unless noted.
Another test concerns MALME-3M melanoma. To be noted: 10 µM unless noted.
The next test relates to MDA-MB-231 breast. To be noted: 10 µM unless noted.
Another test concerns SF-268 CNS. The conditions noted are these: 10 µM unless noted.
Another test relates to SF-295 CNS. The conditions noted are these: 10 µM unless noted.
The test system of the next test is SF-539 CNS. To be noted: 10 µM unless noted.
For another test, the system named is UACC-257 melanoma. The conditions noted are these: 10 µM unless noted.
The next test has as its system M14 melanoma. The conditions noted are these: 10 µM unless noted.
The subject of the next test is A549/ATCC NSCLC. The conditions noted are these: 10 µM unless noted.
In a further test the test system is DU-145 prostate. The conditions noted are these: 10 µM unless noted.
Another test concerns RXF 393 renal. The conditions noted are these: 10 µM unless noted.

Turning to `O=C(N/N=C/c1cccc(O)c1)c1ccc(C(F)(F)F)nc1Nc1cccc(C(F)(F)F)c1`, the growth is 13.4% with NCI-H23 lung; 12.6% with NCI-H226 lung; -6.79% (active) with NCI-H322M lung; -32.9% (active) in the test on HOP-62 NSCLC; 11.5% with NCI-H460 lung; -28.4% (active) in the test on HOP-92 NSCLC. For the same compound, the growth in the test with NCI-H522 lung was -7.57% (active); in the test on 786-0 renal, -13.8% (active); in the test on COLO 205 colon it was -0.875% (active); with K-562 leukemia it was 5.13% (active); in the test with MALME-3M melanoma it was 1.33% (active); in the test with MDA-MB-231 breast, -26.8% (active). Further, the growth in the test with SF-268 CNS was 17.6%; in the test on SF-295 CNS, -39.3% (active); in the test on SF-539 CNS, 7.23% (active); in the test on UACC-257 melanoma it was 19.6%; in the test on M14 melanoma it was 35.7%.
As to `CCOC(=O)c1sc(NC(=O)COc2ccc(/C=C3\CCc4cc(OC)ccc4C3=O)cc2)nc1C`, the growth in the test on NCI-H23 lung was 96.6%; in the test with NCI-H226 lung it was 92.2%; with NCI-H322M lung, 96.5%; in the test on HOP-62 NSCLC, 103%; in the test on NCI-H460 lung it was 111%; in the test on HOP-92 NSCLC it was 106%. Further, the growth with NCI-H522 lung is -2.75% (active); in the test on 786-0 renal, 90.7%; with COLO 205 colon it was 137%; in the test on K-562 leukemia, 71.7%; with MDA-MB-231 breast, 94.1%; with SF-268 CNS, 80.1%. Moreover, the growth was 118% in the test with SF-295 CNS, 95.1% with SF-539 CNS, 93.7% in the test on UACC-257 melanoma and 106% in the test on M14 melanoma.
Turning to `COc1cc(/C=N/NC(=O)c2ccc(C(F)(F)F)nc2Nc2ccc(Cl)cc2C)ccc1O`, the growth with NCI-H23 lung was 47.9%; in the test on NCI-H226 lung, 39.6%; with NCI-H322M lung, 25.5%; in the test on HOP-62 NSCLC, 9.04% (active); in the test on NCI-H460 lung, 24.5%; in the test with HOP-92 NSCLC, 40%. The growth with NCI-H522 lung is 44.6%; in the test on 786-0 renal, 4.66% (active); in the test on COLO 205 colon, 51.8%; with K-562 leukemia, 15.2%; with MALME-3M melanoma, 15.1%; in the test with MDA-MB-231 breast, 53.1%. Moreover, the growth is 34.9% in the test on SF-268 CNS; 7.59% (active) with SF-295 CNS; 30.4% with SF-539 CNS; 57.2% in the test with UACC-257 melanoma; 50.9% in the test with M14 melanoma.
Consider `O=C(N/N=C/c1ccc(Cl)cc1Cl)c1ccccc1Nc1cccc(C(F)(F)F)c1`, for which the growth with NCI-H23 lung is 70.5%; with NCI-H226 lung it was 50%; in the test with NCI-H322M lung, 86.2%; in the test on HOP-62 NSCLC, 57.9%; with NCI-H460 lung, 104%; with HOP-92 NSCLC, -0.368% (active). Further, the growth in the test with NCI-H522 lung is 67%; with 786-0 renal, 74.9%; with COLO 205 colon it was 109%; in the test on K-562 leukemia, 35.3%; with MALME-3M melanoma it was 92.5%; with MDA-MB-231 breast it was 48.9%. Moreover, the growth with SF-268 CNS is 112%; with SF-295 CNS it was 24.4%; in the test with SF-539 CNS, -93% (active); with UACC-257 melanoma it was 83.6%; in the test on M14 melanoma, 95.6%.
As for `CC(=O)Nc1ccc(C(=O)COc2ccc(/C=C3\CCc4ccccc4C3=O)cc2)cc1`, the growth in the test with NCI-H23 lung was 108%; with NCI-H226 lung, 94.8%; in the test with NCI-H322M lung it was 108%; in the test with HOP-62 NSCLC it was 113%; in the test on NCI-H460 lung, 124%; with HOP-92 NSCLC, 114%. Also, the growth in the test with NCI-H522 lung is 92.4%; with 786-0 renal, 97%; with COLO 205 colon, 143%; in the test on K-562 leukemia, 80.4%; in the test with MDA-MB-231 breast, 103%; with SF-268 CNS, 93.6%. Also, the growth is 104% in the test with SF-295 CNS, 115% with SF-539 CNS, 98.9% with UACC-257 melanoma and 115% in the test on M14 melanoma.
In the case of `O=C(NN1C(=O)c2cc(C(=O)O)c(C(=O)O)cc2C1=O)c1ccncc1`, the growth was 108% with NCI-H23 lung; 95% in the test on NCI-H226 lung; 102% with NCI-H322M lung; 99.3% in the test on HOP-62 NSCLC; 111% with NCI-H460 lung; 4.14% (active) with HOP-92 NSCLC. Besides, the growth was 119% in the test on A549/ATCC NSCLC; 107% in the test with 786-0 renal; 105% with COLO 205 colon; 144% with DU-145 prostate; 62.4% in the test on K-562 leukemia; 76.8% in the test with MALME-3M melanoma. Also, the growth with MDA-MB-231 breast was 80.6%; in the test with RXF 393 renal, 127%; in the test on SF-268 CNS, 93.5%; in the test with SF-295 CNS, 102%; in the test with SF-539 CNS, 112%; with UACC-257 melanoma it was 114%.
`CCCCN1c2nc3ccccc3cc2Sc2cc3ccccc3nc21`: the growth was 97.6% with NCI-H23 lung; 93.2% in the test on NCI-H226 lung; 104% in the test on NCI-H322M lung; 90.7% in the test with HOP-62 NSCLC; 99% in the test with NCI-H460 lung; 28.4% with HOP-92 NSCLC. Moreover, the growth was 92.8% with NCI-H522 lung; 98.5% in the test on 786-0 renal; 132% in the test on COLO 205 colon; 99.4% in the test with K-562 leukemia; 117% in the test with MALME-3M melanoma; 76.4% with MDA-MB-231 breast. The growth in the test on SF-268 CNS was 91.7%; in the test with SF-295 CNS, 768%; in the test on SF-539 CNS, 100%; in the test on UACC-257 melanoma it was 104%; in the test on M14 melanoma it was 103%.
Consider `c1ccc(N2c3nc4ccccc4cc3Sc3cc4ccccc4nc32)nc1`, for which the growth in the test with NCI-H23 lung is 93.7%; in the test with NCI-H226 lung, 84.9%; in the test with NCI-H322M lung it was 83.6%; in the test on HOP-62 NSCLC, 90.8%; with NCI-H460 lung, 111%; in the test on HOP-92 NSCLC, 39%. Also, the growth was 98.1% in the test with NCI-H522 lung; 92.9% in the test with 786-0 renal; 141% with COLO 205 colon; 85.7% with K-562 leukemia; 68.4% in the test with MDA-MB-231 breast; 80.8% in the test on SF-268 CNS. The growth in the test on SF-295 CNS is 96.1%; in the test with SF-539 CNS it was 111%; in the test on UACC-257 melanoma, 87.8%; with M14 melanoma, 109%.
As for `COc1cc2c(cc1OC)C(=O)/C(=C/c1cccc(OCC(=O)c3ccccc3)c1)C2`, the growth with NCI-H23 lung was 90.8%; in the test with NCI-H226 lung, 86.1%; in the test on NCI-H322M lung, 75%; with HOP-62 NSCLC, 105%; in the test on NCI-H460 lung, 90.4%; in the test with HOP-92 NSCLC it was 40.9%. Further, the growth with NCI-H522 lung was 48.3%; in the test on 786-0 renal, 91.2%; in the test with COLO 205 colon it was 119%; in the test on K-562 leukemia, 43.8%; with MALME-3M melanoma it was 145%; in the test on MDA-MB-231 breast, 97.9%. The growth is 94.9% in the test on SF-268 CNS; 104% with SF-295 CNS; 78.2% in the test with SF-539 CNS; 95.4% in the test on UACC-257 melanoma; 96.3% with M14 melanoma.
